Sampled rows, rich in hits. Any-hit rate of the full collection: about 7.1%.
ATXN2 expr inh: inhibitors of ATXN2 expression | AID 1745845 | Potency, µM (series often up to 57 µM), for inactives: at the top dose activity change, negative = inhibition, actives largely listed as inhibitors | HEK-293 ATXN2-luciferase reporter, luminescence, 24 h | actives 0.72% (n = 360,000); note: potency is the fitted concentration of half-maximal effect; % is set by controls: 0 for no effect and ±100 for the full control effect; nearly all actives have a fitted effect of over 55% in size
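qHTS (up to 57 uM final) was run with 24 h compound exposure of reporter cells at 37 °C. Each well was multiplexed: SteadyGlo luminescence measured ATXN2-luciferase expression after a fluorogenic Gly-Phe-AFC viability readout (25 uM final).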
PINK1 modulator: modulators of PINK1 expression. PINK1 immunofluorescence, high-content cytometry, 24 h. actives 0.2% (n = 410,000). Potency, µM (series often up to 76.6 µM), without a hit: at the highest dose activation (PINK1 increase), actives largely listed as activators; active = well fitted activation curve with a large enough effect; inconclusive = small, poorly fitted or top-dose-only effect; cell line not stated here; note: potency is the fitted concentration of half-maximal effect; % of control where 0% means no effect; nearly all actives have a fitted effect of over 65% in size
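Stable cell line treated 24 h with compounds at 5 concentrations (CCCP controls), then fixed and immunostained for PINK1 plus nuclear and cell stains; PINK1 immunofluorescence quantified by laser-scanning microplate cytometry.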
S2 tox: viability counter-screen for ATXN expression inhibitors. Potency, µM (series often up to 56.7 µM), actives largely listed as cytotoxic. S2 cells (HEK-293 line with an ATXN2-luciferase reporter) viability, CellTiter-Fluor protease fluorescence, 24 h. actives 0.49% (n = 400,000); note: potency is the fitted concentration of half-maximal effect; nearly all actives have a fitted effect of over 40% in size
SW480 rerep: inducers of DNA re-replication in SW480 colon cancer cells | Potency, µM (doses to about 46.1 µM), for inactives: at the top dose re-replication activation, most hits filed as activators | SW480 DNA re-replication, Hoechst DNA content imaging, 48 h | actives 1.8% (n = 340,000); note: potency is the fitted concentration of half-maximal effect; % of control where 0% means no effect; nearly all actives have a fitted effect of over 55% in size
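Compounds, transferred as 23 nL by pin tool, were incubated with cells for 48 hr; DNA content per nucleus was then quantified by Hoechst staining and fluorescence plate imaging.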
IL-1B inflam inh: blocks inflammasome-driven IL-1 beta release | THP-1 LPS/ATP IL-1B secretion, AlphaLISA, 16 h; hits give low values | activity change, % at 57.5 µM | actives 4.7% (n = 360,000) | AID 743279; in the data active = activity change below about -50%; inconclusive = mostly about -30% to -49%; note: % is set by controls: 0 for no effect and ±100 for the full control effect
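Secreted IL-1B measured by AlphaLISA bead assay after 16 h compound exposure of THP-1 cells; compounds (final up to 57.5 uM) added 1 h before LPS (250 ng/mL) and ATP (1.25 mM) stimulation; lower signal means less secretion.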
MCF10A rereplic: inducers of DNA re-replication in MCF 10A breast cells. MCF 10A DNA re-replication, Hoechst nuclear intensity, 48 h. Potency, µM (highest dose often 46.1 µM), for the others: at the highest dose activity, positive = re-replication, hits mostly activators. actives 2.9% (n = 350,000); note: potency is the fitted concentration of half-maximal effect; % of control where 0% means no effect; nearly all actives have a fitted effect of over 50% in size
An asterisk follows results filed as active; i = inactive; ? = inconclusive; nt = no result shown; ! = not confirmed by another sample; [ ] = another dose, or the depositor's remark. Unless noted, calls come from the whole dose curve; as a rule, active = well fitted curve in the direction sought with a large enough effect; inconclusive = small, poorly fitted or top-dose-only effect, or another doubt; inactive = no such curve, though single readings can be large; an effect the other way counts as inactive or inconclusive.

SMILES	ATXN2 expr inh	PINK1 modulator	S2 tox	SW480 rerep	IL-1B inflam inh	MCF10A rereplic
COC(=O)c1cccc(NC(=S)Nc2ccc(Cl)c(Cl)c2)c1	-37.7%	?	?	-0.8%	-64.8*	?
COc1ccc(C(=O)NCC(c2ccco2)N2CCc3ccccc32)cc1 (centres undefined)	-28.3%	2.2%	?	?	63.6	5.8µM*
CCOC(=O)c1c(C)[nH]c(C(=O)N/N=C\c2ccccc2O)c1C	?	7.9%	?	5.17µM*	29.0	?
CCCCNC(=O)C1CCC(CNS(=O)(=O)c2ccc(Cl)cc2)CC1 (centres undefined)	4.7%	1.3%	i	nt	nt	nt
Cc1cc(N(C)C)cc(C)c1N=Nc1cc[n+]([O-])cc1	nt	2.1%	11.2µM*	nt	5.8	nt
N#CCCN(CCCN1CCOCC1)CN1C(=O)c2ccccc2C1=O	nt	1.3%	i	nt	0.0	nt
COc1ccc(/C=C2/SC(=S)N(CCC(=O)N3CCN(C)CC3)C2=O)cc1	14.1%	8.3%	?	?	-83.9*	?
Cc1ccc(NC(=O)C2CC(=O)Nc3nc4ccccc4n32)c(C)c1 (centres undefined)	-4.2%	0.5%	i	18.4µM*	-1.1	-19.4%
CC1CCN(S(=O)(=O)c2ccc3c(ccn3CC(=O)NCc3ccccc3F)c2)CC1	-18.0%	2.7%	?	nt	nt	nt
COc1ccc(OC)c(C2CC(=O)N(c3cccc(C)c3)C3=C2C(=O)OC3)c1 (centres undefined)	nt	0.5%	nt	nt	nt	nt
O=C(O)c1ccc(O)c2ncccc12	18.8%	4.6%	i	nt	nt	nt
Fc1ccc2cnc(-c3ccccc3F)cc2c1	26.6%	5.3%	i	-13.6%	16.1	18.4µM*
Clc1ccc(-c2nnc(NCCN3CCCC3)c3ccccc23)cc1	?	-0.9%	?	2.6%	?	?
CCCCCCCCCCOCC(O)CN (centres undefined)	39.8µM*	nt	39.8µM*	0.0%	nt	?
NCCCC[C@H]1CNC(=S)N1CCc1cc(C(F)(F)F)cc(C(F)(F)F)c1	-13.0%	1.6%	i	0.6%	-50.9*	-5.6%
CCc1ccccc1-n1c(N)c(C(=O)OC)c2nc3ccccc3nc21	-8.4%	-1.8%	nt	nt	nt	nt
c1ccc2oc(-c3[nH]ncc3CN3CCSCC3)cc2c1	2.7%	-0.1%	i	-7.2%	-23.6	10.7%
CO[C@@]12[C@H](COC(N)=O)C3=C(C(=O)C(C)=C(N)C3=O)N1C[C@@H]1N[C@@H]12	1.72µM*!	0.4%	?	?	0.8	7.5%
O=S(=O)(c1ccc(Cl)cc1)N1CCC2(CC1)CO2	-18.7%	-0.5%	i	2.0%	-56.7*	0.7%
COc1ccc2[nH]c(=O)c(CN(Cc3ccco3)C(=O)c3ccccc3)cc2c1	0.5%	-1.1%	i	?	-17.3	?
COc1ccc(Cl)cc1NC(=O)NCC1CCN(Cc2cc(C)ccc2C)CC1	nt	2.4%	?	19.0%	-56.2*	19.9%
O=C(/C=C/c1ccc2c(c1)OCO2)c1ccc(F)cc1	24.3%	1.4%	i	?	-73.8*	?
Cc1nn(C(C)C(=O)N2CCN(c3ccc(F)cc3)CC2)c(=O)c2c1sc1ccccc12 (centres undefined)	nt	4.5%	nt	nt	nt	nt
COc1cc(/C=C/C(=O)OCC(=O)N2c3ccccc3NC(=O)C2(C)C)cc(OC)c1OC	?	-2.4%	i	-1.5%	-65.3*	9.6%
CCCc1cc(=O)oc2cc(C)c3c(-c4ccccc4)coc3c12	7.0%	-2.1%	i	nt	nt	nt
